The values that follow come from PubChem BioAssay (Tox21).

“And” between values parts separate entries of the source, which are not always exact repeats. Identical values can stand only once. Inconclusive results are not listed. Where a structure was tested more than once in an assay, its records may differ in their call. The source made the active and inactive calls. Unless noted, calls follow the shape of the dose curve; as a rule, active = well fitted curve in the direction sought with a large enough effect in the repeat runs; inconclusive = weak or mixed curves; inactive = no such curve, though single readings can be large; an effect the other way counts as inactive or inconclusive.

A short description of test [1]: qHTS assay to identify small molecule antagonists of the thyroid receptor (TR) signaling pathway (AID 743065). Also: nearly all actives have a fitted effect of over 55% in size. Also: potency is read from the fitted curve at half-maximal effect. An outline of the steps:
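GH3.TRE-Luc rat pituitary cells carrying two TR response elements driving luciferase were plated for 4 h, given compound plus 1 nM T3 (final), and incubated 23.5 h at 37 C. ONE-Glo luminescence measured reporter inhibition; CellTiter-Fluor fluorescence tracked cytotoxicity.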
On the technique in general: Quantitative high-throughput screening tests each substance at several concentrations.

Test [2] relates to thyroid hormone receptor (rat, GH3 cells). As to the kind of experiment: qHTS assay to identify small molecule agonists of the thyroid receptor (TR) signaling pathway (AID 743066; calls by dose curve).
Test [3] has as its target Estrogen receptor (Homo sapiens) (UniProt P03372). As to the kind of experiment: qHTS assay to identify small molecule antagonists of the estrogen receptor alpha (ER-alpha) signaling pathway (AID 743069; active = well fitted curve in the direction sought with a large enough effect in the signal ratio in the repeat runs, not every such curve was filed as active; the % refers to the signal ratio). An outline of the steps: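 Estradiol-stimulated ER-alpha-UAS-bla HEK293 cells, 18 hr compound exposure at 37C. LiveBLAzer B/G substrate, 2 hr RT, fluorescence read.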

Test [4] can be described thus: qHTS assay to identify small molecule antagonists of the estrogen receptor alpha (ER-alpha) signaling pathway - cell viability counter screen (AID 743074; calls by dose curve;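 also: HEK293 cells carrying ER-alpha-UAS-bla reporter stimulated with 17beta-estradiol; nearly all actives have a fitted effect of over 45% in size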).
Test [5] has as its target Estrogen receptor (Homo sapiens) (UniProt P03372). As to the kind of experiment: qHTS assay to identify small molecule agonists of the estrogen receptor alpha (ER-alpha) signaling pathway (AID 743075; calls by dose curve;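 also: HEK293 GripTite cells with ER-alpha and UAS-driven beta-lactamase reporter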; also: potency is read from the fitted curve at half-maximal effect).
For test [6] the target is unchanged. As to the kind of experiment: qHTS assay to identify small molecule agonists of the estrogen receptor alpha (ER-alpha) signaling pathway using the BG1 cell line (AID 743079). Also: nearly all actives have a fitted effect of over 20% in size. Also: potency is read from the fitted curve at half-maximal effect.
Test [7] can be described thus: qHTS assay to identify small molecule antagonists of the estrogen receptor alpha (ER-alpha) signaling pathway using the BG1 cell line (AID 743080; calls by dose curve;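 also: BG1 cells stimulated with 17beta-estradiol alongside compound; series mostly up to about 70 µM; nearly all actives have a fitted effect of over 25% in size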). The gist of the method: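 Quantitative HTS on the Tox21 10K library: BG1 cells with endogenous ER-alpha and ERE-luciferase reporter, 17beta-estradiol stimulation, 21.5 h compound exposure, luminescence endpoint with parallel fluorescence cytotoxicity counter-read.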

The nature of test [8]: qHTS assay to identify small molecule antagonists of the estrogen receptor alpha (ER-alpha) signaling pathway using the BG1 cell line - cell viability counter screen (AID 743081).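 Also: compound given together with 17beta-estradiol as the ER stimulus; series mostly up to about 70 µM; nearly all actives have a fitted effect of over 45% in size.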
In test [9] the target is Aryl hydrocarbon receptor (Homo sapiens) (UniProt P35869). As to the kind of experiment: qHTS assay to identify small molecule that activate the aryl hydrocarbon receptor (AhR) signaling pathway (AID 743085). Also: nearly all actives have a fitted effect of over 15% in size. Also: potency is read from the fitted curve at half-maximal effect.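 As to activation: HG2L7.5c1 human HepG2 liver cells with stably integrated DRE-driven firefly reporter; series mostly up to about 70 µM.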 An outline of the steps:
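Steps: seed HepG2-AhR-luc cells; allow 5 h at 37C; pin-transfer test compound or vehicle; incubate 24 h at 37C; add viability dye (30 min, 37C) and read fluorescence; add luciferase substrate (30 min, RT) and read luminescence.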

Test [10] in a line: qHTS assay to identify small molecule that activate the aryl hydrocarbon receptor (AhR) signaling pathway - cell viability counter screen (AID 743086).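 Also: HepG2 liver cells carrying the AhR DRE luciferase reporter; series mostly up to about 70 µM; nearly all actives have a fitted effect of over 45% in size.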 An outline of the steps: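 HepG2-AhR-luc (HG2L7.5c1) cells, 4000/well, were preincubated 5 h at 37C, exposed to compound in qHTS format for 24 hr at 37C, then given CellTiter-Fluor for 30 min; viability was read as fluorescence in the reporter wells.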

Test [11] concerns the target Peroxisome proliferator-activated receptor gamma (Homo sapiens) (UniProt P37231). As to the kind of experiment: qHTS assay to identify small molecule agonists of the peroxisome proliferator-activated receptor gamma (PPARg) signaling pathway (AID 743094; active = well fitted activation curve with a large enough effect in the signal ratio in the repeat runs, not every such curve was filed as active; the % refers to the signal ratio). An outline of the steps:
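Beta-lactamase FRET fluorescence was the read-out after a 1 h room-temperature substrate step, following 17 h compound treatment at 37C of HEK293H cells expressing a UAS-driven bla reporter responsive to PPARg.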

Test [12] in a line: qHTS assay to identify small molecule antagonists of the peroxisome proliferator-activated receptor gamma (PPARg) signaling pathway - cell viability counter screen (AID 743194). Also: nearly all actives have a fitted effect of over 55% in size. The gist of the method: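 PPARg-UAS-bla HEK293H cells were plated, rested 5 h at 37 C, then treated with compounds plus rosiglitazone (50 nM final) for 17 h at 37 C; viability was then read by CellTiter-Glo luminescence after 30 min at room temperature.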

Test [13] can be described thus: qHTS assay for small molecule agonists of the antioxidant response element (ARE) signaling pathway (AID 743202; active = well fitted activation curve with a large enough effect in the signal ratio in the repeat runs, not every such curve was filed as active; the % refers to the signal ratio; also: potency is read from the fitted curve at half-maximal effect). An outline of the steps:
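Compounds delivered in DMSO to ARE-bla HepG2 cells (2,000 cells/well, pre-incubated 5 h) and left 16 h at 37 C. LiveBLAzer B/G FRET substrate then added for 2 h at RT before fluorescence reading.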

Test [14] is described as follows: qHTS assay for small molecule activators of the heat shock response signaling pathway - cell viability counter screen (AID 743209). Also: nearly all actives have a fitted effect of over 50% in size. The gist of the method: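 Luminescence from CellTiter-Glo, added after the beta-lactamase FRET read, gave the viability signal. Cells were HSE-bla HeLa treated with DMSO-dissolved compounds for 5 h at 37 C following overnight plating.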

A short description of test [15]: qHTS assay for small molecule activators of the heat shock response signaling pathway (AID 743210; active = well fitted activation curve with a large enough effect in the signal ratio in the repeat runs, with a control signal flat, not every such curve was filed as active; the % refers to the signal ratio;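 also: HeLa cells with beta-lactamase reporter driven by heat shock elements; series mostly up to about 63 µM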). The gist of the method: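 Reporter gene assay: HeLa cells stably bearing an HSE-bla construct, compound treatment 5 h at 37 C, LiveBLAzer substrate 2.5 h at RT, fluorescence intensity.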
A short description of test [16]: qHTS assay to identify small molecule agonists of the peroxisome proliferator-activated receptor delta (PPARd) signaling pathway - cell viability counter screen (AID 743211). Also: nearly all actives have a fitted effect of over 55% in size. The gist of the method:
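Viability of GeneBLAzer PPARd UAS-bla HEK293H cells was assessed after 17 h compound incubation at 37C, using CellTiter-Glo reagent added after the reporter read and luminescence recorded 30 min later.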

The target in the next test is Aromatase (Homo sapiens) (UniProt P11511). As to the kind of experiment: qHTS assay to identify aromatase inhibitors (AID 743083). Also: nearly all actives have a fitted effect of over 55% in size. Also: potency is read from the fitted curve at half-maximal effect.
The nature of test [17]: qHTS assay to identify aromatase inhibitors - cell viability counter screen (AID 743084). Also: potency is read from the fitted curve at half-maximal effect.
For test [18], the target named is Peroxisome proliferator-activated receptor gamma (Homo sapiens) (UniProt P37231). As to the kind of experiment: qHTS assay to identify small molecule antagonists of the peroxisome proliferator-activated receptor gamma (PPARg) signaling pathway (AID 743191; calls by dose curve; also: series mostly up to about 63 µM; nearly all actives have a fitted effect of over 30% in size). The gist of the method:
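GeneBLAzer PPARg UAS-bla HEK293H cells carrying a UAS-driven beta-lactamase reporter were plated at 3000 cells/well, preincubated 5 h at 37C, then given compound for 17 h at 37C; LiveBLAzer B/G FRET substrate was read after 1 h at room temperature.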

Test [19] can be described thus: qHTS assay for small molecule agonists of the antioxidant response element (ARE) signaling pathway - cell viability counter screen (AID 743203; calls by dose curve; also: nearly all actives have a fitted effect of over 55% in size; also: potency is read from the fitted curve at half-maximal effect). The gist of the method:
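HepG2 cells carrying ARE-driven beta-lactamase; 2,000 cells/well; 5 hrs plating; compound pinned from DMSO; 16 hrs 37C/5% CO2; CellTiter-Glo added; 30 min RT; luminescence.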

Sequence of Aromatase (Homo sapiens) (P11511 whole entry, looked up): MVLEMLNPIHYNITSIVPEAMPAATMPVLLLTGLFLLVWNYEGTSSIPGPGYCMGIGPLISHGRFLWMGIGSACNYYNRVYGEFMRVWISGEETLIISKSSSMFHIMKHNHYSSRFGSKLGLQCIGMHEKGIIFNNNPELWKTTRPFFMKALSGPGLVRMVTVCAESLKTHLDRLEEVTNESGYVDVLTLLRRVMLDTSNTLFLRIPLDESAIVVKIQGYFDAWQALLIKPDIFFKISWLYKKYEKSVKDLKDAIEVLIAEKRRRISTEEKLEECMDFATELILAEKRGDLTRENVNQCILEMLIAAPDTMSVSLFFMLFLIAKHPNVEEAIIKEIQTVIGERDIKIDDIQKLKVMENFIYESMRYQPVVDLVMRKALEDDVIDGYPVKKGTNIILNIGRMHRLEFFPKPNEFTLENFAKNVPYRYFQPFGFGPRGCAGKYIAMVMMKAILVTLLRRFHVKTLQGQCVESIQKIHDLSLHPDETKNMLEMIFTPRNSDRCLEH
Sequence of Peroxisome proliferator-activated receptor gamma (Homo sapiens) (P37231 whole entry, looked up): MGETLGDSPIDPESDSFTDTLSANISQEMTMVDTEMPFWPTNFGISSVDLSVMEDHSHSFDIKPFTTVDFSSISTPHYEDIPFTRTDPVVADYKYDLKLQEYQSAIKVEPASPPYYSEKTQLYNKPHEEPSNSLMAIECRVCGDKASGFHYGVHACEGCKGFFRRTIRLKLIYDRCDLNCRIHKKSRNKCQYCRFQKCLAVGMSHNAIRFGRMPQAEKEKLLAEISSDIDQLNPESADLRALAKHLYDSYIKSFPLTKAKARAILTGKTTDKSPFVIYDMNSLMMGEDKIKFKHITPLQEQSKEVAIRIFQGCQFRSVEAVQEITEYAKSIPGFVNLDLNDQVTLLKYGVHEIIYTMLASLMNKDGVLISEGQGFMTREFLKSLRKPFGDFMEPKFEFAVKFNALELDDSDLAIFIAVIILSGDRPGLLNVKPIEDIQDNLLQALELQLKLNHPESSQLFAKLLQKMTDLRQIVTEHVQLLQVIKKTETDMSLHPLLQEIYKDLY
Sequence of Estrogen receptor (Homo sapiens) (P03372 whole entry, looked up): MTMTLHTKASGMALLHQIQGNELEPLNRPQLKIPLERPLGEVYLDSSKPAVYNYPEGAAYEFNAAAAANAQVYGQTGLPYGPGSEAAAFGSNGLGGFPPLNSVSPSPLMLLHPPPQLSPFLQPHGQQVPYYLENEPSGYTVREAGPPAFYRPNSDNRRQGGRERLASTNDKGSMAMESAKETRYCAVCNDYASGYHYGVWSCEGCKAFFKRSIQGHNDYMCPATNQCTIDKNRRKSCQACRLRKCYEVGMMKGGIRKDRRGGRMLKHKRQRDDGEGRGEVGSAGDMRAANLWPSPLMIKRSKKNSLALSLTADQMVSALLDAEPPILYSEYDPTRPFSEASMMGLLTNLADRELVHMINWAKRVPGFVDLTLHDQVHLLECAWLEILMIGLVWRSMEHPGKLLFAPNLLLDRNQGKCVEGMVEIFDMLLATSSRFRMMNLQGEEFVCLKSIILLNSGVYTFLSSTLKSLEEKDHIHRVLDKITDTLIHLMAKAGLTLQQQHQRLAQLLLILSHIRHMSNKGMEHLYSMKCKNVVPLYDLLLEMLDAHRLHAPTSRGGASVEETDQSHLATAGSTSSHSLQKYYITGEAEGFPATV
Sequence of Aryl hydrocarbon receptor (Homo sapiens) (P35869 whole entry, looked up): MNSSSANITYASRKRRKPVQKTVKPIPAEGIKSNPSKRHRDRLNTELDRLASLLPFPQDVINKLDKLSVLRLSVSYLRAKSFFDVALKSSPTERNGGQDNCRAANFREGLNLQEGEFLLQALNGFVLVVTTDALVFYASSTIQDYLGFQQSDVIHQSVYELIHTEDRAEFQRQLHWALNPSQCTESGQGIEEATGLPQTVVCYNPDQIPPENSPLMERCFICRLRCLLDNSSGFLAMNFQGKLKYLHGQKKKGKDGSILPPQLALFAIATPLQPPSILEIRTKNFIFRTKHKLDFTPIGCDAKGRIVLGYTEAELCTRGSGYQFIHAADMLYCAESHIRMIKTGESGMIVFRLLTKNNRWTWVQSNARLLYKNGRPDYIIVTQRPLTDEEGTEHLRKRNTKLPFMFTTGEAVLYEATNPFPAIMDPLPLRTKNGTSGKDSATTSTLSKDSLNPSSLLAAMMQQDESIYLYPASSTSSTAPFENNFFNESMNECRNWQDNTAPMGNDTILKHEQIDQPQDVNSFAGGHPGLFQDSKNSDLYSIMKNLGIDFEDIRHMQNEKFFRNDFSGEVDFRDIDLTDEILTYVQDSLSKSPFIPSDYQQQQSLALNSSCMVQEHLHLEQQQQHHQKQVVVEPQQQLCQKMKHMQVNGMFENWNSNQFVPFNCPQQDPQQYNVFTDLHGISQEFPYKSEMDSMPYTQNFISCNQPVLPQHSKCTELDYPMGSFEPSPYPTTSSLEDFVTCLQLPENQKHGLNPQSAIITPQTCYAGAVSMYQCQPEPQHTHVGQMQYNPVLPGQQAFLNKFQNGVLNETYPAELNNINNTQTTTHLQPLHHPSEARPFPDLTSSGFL

`CCCCCC=O`: the Potency result in test [1], in test [2], in test [3], in test [4], in test [5] and in test [6] was “inactive” in each case. Besides, the Potency result in test [7], in test [8], in test [9], in test [10], in [12] and in test [13] was “inactive” each time. For the same molecule, the Potency entry in [14] and in test [16] was “inactive” each time. For the same molecule, the outcome in [11] and in [15] was inactive.

`Brc1nc2ccccc2s1`: the Potency entry in test [1], in [2], in test [3], in test [5], in test [6] and in [7] was “inactive” throughout. For the same molecule, the Potency entry (in [8]; with Aromatase (Homo sapiens); in [17]; in test [10]; in test [18]; in [12]) was “inactive” in each case. Moreover, the Potency entry in test [14] and in test [16] was “inactive” each time. Moreover, the Potency in test [9] is 30.5 µM (active) and 13.7 µM (active). Moreover, the result in [11] and in test [15] was inactive.

`Cc1ccc(C)c(O)c1`: the Potency entry (in [1]; in test [2]; in [4]; in [8]; in the test with Aromatase (Homo sapiens); in [17]) was “inactive” in each case. Moreover, the Potency result in test [9], in [10], in test [18], in test [12], in test [13] and in test [19] was “inactive” in each case. Moreover, the Potency result in test [14] and in [16] was “inactive” in each case. Besides, the call in test [11] and in test [15] was inactive.

For `CC1(C)NC(=O)N(c2ccc([N+](=O)[O-])c(C(F)(F)F)c2)C1=O`, the Potency was 23.7 µM (active) and 24.3 µM (active) in [1]; “inactive and 27.3 µM (active)” in the test with Aromatase (Homo sapiens); 6.86 µM (active) and 26.6 µM (active) in [13]. For the same molecule, the Potency entry in test [2], in test [4], in test [8], in test [17], in [9] and in test [10] was “inactive” throughout. Also, the Potency entry in test [18], in test [12], in test [19] and in test [14] was “inactive” in each case. Besides, the outcome in test [11] and in test [15] was inactive.

With `O=Cc1ccccc1C=O`, the Potency in [1] was 9.44 µM (active) and 2.17 µM (active); in [5] it was 23.9 µM [activator] (active) and inactive; in [6] it was 21.1 µM (active) and 30.6 µM (active); with Aromatase (Homo sapiens), “inactive and 8.63 µM (active)”; in test [17], 17.2 µM (active); in test [19], 12.2 µM (active) and inactive. In addition, the Potency result in [2], in test [3], in test [4], in test [8], in test [9] and in test [10] was “inactive” throughout. The Potency result in test [18], in test [13], in test [14] and in [16] was “inactive” in each case. In [15], the outcome was inactive.

For `ClC/C=C/CCl`, the Potency entry in [1], in test [2], in test [3], in test [4], in [5] and in test [6] was “inactive” throughout. The Potency result (in test [7]; in test [8]; with Aromatase (Homo sapiens); in [17]; in test [10]; in test [18]) was “inactive” each time. Also, the Potency result in [12], in [14] and in [16] was “inactive” throughout. For the same molecule, the molecule was classed as inactive in [11] and in test [15]. For the same molecule, the Potency in [13] was 24.1 µM (active) and 24.5 µM (active).

Take `Cc1ccc2c(c1)C(=O)OC2=O`: the Potency result (in [1]; in test [2]; in [4]; in test [8]; in the test with Aromatase (Homo sapiens); in [17]) was “inactive” each time. Besides, the Potency result in [9], in [10], in test [18], in test [12], in test [13] and in [19] was “inactive” each time. In addition, the Potency entry in test [14] is “inactive”. The result in [11] and in test [15] was inactive.
